PubChem BioAssay AID2016 (NMMLSC, 2009)
Screen size: about 330,000 compounds; about 1,700 (0.52%) were called active. The sample as a whole holds a higher share of actives than the screen did. Values without a mark were called inactive.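 Rule for the calls: active = GFP response versus DMSO above a set limit, roughly screen mean plus 3 SD (cut at about 180% in these data); inconclusive = fewer than 70 cells counted for a yeast strain; inactive = the rest.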

Test: modulators of MEP2-GFP levels in yeast, primary screen, S. cerevisiae, multiplex flow cytometry, MLPCN library (AID 2016);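 note: median GFP fluorescence of the barcode-gated MEP2-GFP cells per well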
Conditions: S. cerevisiae MEP2-GFP strain, 3 h, at 10 µM, active compounds read high, 100% = DMSO control level

Compound	GFP response vs DMSO
COc1cc(CCC(=O)Nc2ccncc2Cl)cc(OC)c1OC	101%
CC(=O)Nc1ccc(Nc2cc(C)nc(Nc3ccc(NC(C)=O)cc3)n2)cc1	92%
CCOC(=O)N1CCN(S(=O)(=O)c2ccc(OC)cc2)CC1	98.6%
CC(C)(C)OC(=O)c1c(N)n(CCCN2CCCC2=O)c2nc3ccccc3nc12	107%
O=C(C1Cc2ccccc2CN1C(=O)c1ccco1)N1CCN(c2ccccc2)CC1 (stereo unspecified)	93.4%
COc1ccccc1OCCNc1cc(N2CCOCC2)ccc1[N+](=O)[O-]	106%
Cc1ccccc1S(=O)(=O)Cc1ccc(C(=O)NCCN2CCCCC2C)o1 (stereo unspecified)	460% [may fluoresce violet] (active)
O=C1/C(=C\Nc2ccccc2)CCN1c1ncccn1	127%
COc1ccc(NS(=O)(=O)c2cc(C(=O)Nc3ccccc3C(=O)O)ccc2C)cc1	95.4%
COCCNc1nc2nonc2nc1N1CCCC1c1nccs1 (stereo unspecified)	90.4%
CC(C)(C)C(=O)/C(C#N)=C/c1ccc(O)cc1	95.4%
Brc1ccc(C2CC(c3ccccc3)=Nc3ccccc3N2)cc1 (stereo unspecified)	101%
C#CCCOC(=O)N1C2=NC(C(=O)OC)=C(C(=O)OC)[C@@H]3N(C)c4ccc(OC)cc4[C@]23C[C@H]1C(=O)OC	89.3%
O=S(=O)(Nc1ccccc1)c1ccc(NS(=O)(=O)c2cccs2)cc1	94.2%
Cc1cc(NC(=O)CCC(=O)N(CC(=O)NC2CCCC2)c2ccc(F)cc2)no1	101%
O=C(NCC1CCCO1)/C(=C\c1ccco1)NC(=O)c1ccccc1 (stereo unspecified)	102%
CCc1ccccc1OCC(=O)Nc1ccc2c(c1)OCCO2	366% [may fluoresce violet] (active)
Cc1oc(-c2ccccc2F)nc1CS(=O)CC(=O)NCCN1CCCCC1C (stereo unspecified)	103%
C/C(=N\NC(=O)c1cccnc1)c1ccc(-n2ccnc2)cc1	89.5%

Compound	GFP response vs DMSO
COc1ccc(C(=O)N(Cc2ccccc2)c2ccc(C)cc2)cc1S(=O)(=O)N1CCOCC1	103%
CCn1c(=O)c([N+](=O)[O-])c(NCc2ccc3c(c2)OCO3)c2ccccc21	94.2%
CCCCC1N2CC3([N+](=O)[O-])CN1CC([N+](=O)[O-])(C2)C3(C)C (stereo unspecified)	96.3%
CN(CCO)Cc1csc2ccc(Br)cc12	112%
CCOCc1nnc(NC(=O)CCC2CCCCC2)s1	110%
Cc1ccc2cc3cc(C(=O)N4CCCCCC4)oc3nc2c1	97.2%
O=C1c2ccccc2NC(c2ccc(-c3cccc(Cl)c3)o2)N1O (stereo unspecified)	103%
CCC(=C/c1sc2ccc3ccccc3c2[n+]1C)/C=C1\Sc2ccc3ccccc3c2N1C	285% (active)
COCCN(C(=O)CCC(=O)Nc1ccccn1)C(C(=O)NCCC(C)C)c1ccc(OC)cc1 (stereo unspecified)	107%
CCOC(=O)c1sc2nc(C)nc(SCC(N)=O)c2c1C	105%
C=CC[C@@H](Cc1ccc(F)cc1)C(=O)OC[C@H]1CCCN1C(=O)[C@H](CC=C)CC(=O)N(CCO)Cc1ccccc1	103%
C/C(=N/NS(=O)(=O)c1ccccc1)c1ccc(NC(=O)C(F)(F)F)cc1	219% (active)
COc1ccc(CNC(=O)C2CCN(C(=O)c3ccccc3)CC2)cc1	96.9%
COc1cc(C(=O)Nn2c(O)c(C3=c4ccccc4=NC3=O)sc2=S)ccc1O	96.1%
CCOc1cc(N2CCOCC2)c(OCC)cc1NC(=O)COc1cccc2cccnc12	295% [may fluoresce violet] (active)
O=C(Nc1ccc(F)c([N+](=O)[O-])c1)C1CC(=O)N(Cc2ccccc2)C1 (stereo unspecified)	101%
COCCN1C2=C(COC(C)(C)C2)C(=S)NC1c1ccccc1 (stereo unspecified)	234% (active)
CCCCn1c(N)c(N(CC)C(=O)c2ccc(N(C)S(=O)(=O)c3ccc(C)cc3)cc2)c(=O)[nH]c1=O	98%
COc1ccc(CNC(=O)CCN2C(=O)c3ccccc3C2=O)cc1	96.1%

Compound	GFP response vs DMSO
COc1ccc(CN2CCn3ncc(C(=O)Nc4ccc(Cl)cc4Cl)c3C2=O)cc1	107%
O=C(c1cccs1)N(Cc1cc2ccccc2[nH]c1=O)CC1CCCO1 (stereo unspecified)	103%
CC1CCN(S(=O)(=O)c2nnc(NC(=O)COc3ccccc3F)s2)CC1	98.5%
CC1CC(=S)Nc2ccccc2N1Cc1ccccc1 (stereo unspecified)	98.4%
CCOc1ncccc1C(=O)OCC(=O)N1c2ccccc2CC1C (stereo unspecified)	92.2%
N#CCCN1CCN(S(=O)(=O)c2ccc(S(=O)(=O)NC3CCCCC3)cc2)CC1	107%
Brc1ccc2c(c1)[C@H]1OCC[C@H]1[C@@H](c1cccs1)N2	102%
COc1ccc2cc1Oc1ccc(cc1)C[C@H]1c3cc(c(OC)cc3CCN1C)Oc1c(O)c(OC)cc3c1[C@H](C2)N(C)CC3	99.2%
O=C(NC1CCCC1)C(=O)c1c[nH]c2ccccc12	90.7%
O=C(CN1CCCC1)N1CCN(c2ccccc2)CC1	91.7%
Cc1c(NC(=O)c2c([N+](=O)[O-])cnn2C)c(=O)n(-c2ccccc2)n1C	284% [may fluoresce violet] (active)
CCC(C)(C)NC(=O)C(c1ccc(O)cc1)N(C(=O)Cn1nnc2ccccc21)c1ccc(NC(C)=O)cc1 (stereo unspecified)	93.5%
Cc1ccc(N(C(=O)CNC(=O)c2ccco2)C(C(=O)NC2CCCC2)c2ccncc2)cc1 (stereo unspecified)	359% [may fluoresce violet] (active)
Cc1ccc(Nc2nc(C)cc(C)c2C(N)=O)cc1	209% [may fluoresce violet] (active)
Oc1ccccc1C1=NN(c2ccccc2)C(c2ccccc2)C1 (stereo unspecified)	107%
COc1ccc(CC(NC(C)=O)C(=O)NC2CCN(C(=O)c3ccc(OC)c(OC)c3)CC2)cc1OC (stereo unspecified)	95.1%
CCOC(=O)c1c(CN2CCOCC2)n(-c2ccccc2)c2ccc(O)cc12	240% [may fluoresce violet] (active)
CCCN1C(=O)C(NC(C)=O)c2cc(OC)ccc21 (stereo unspecified)	107%
